Test results published in PubChem BioAssay AID2315 (National Center for Advancing Translational Sciences (NCATS), 2010).
Among all 290,000 compounds or so, about 27,000 (9.3%) were called active. Rule as the data show it: active = inhibition mostly above about 28% (no sharp cut-off); inactive = mostly below about 43%. This excerpt belongs to a sample that is enriched for actives.

Assay: A qHTS for Small Molecule Inhibitors of Shiga Toxin; also: 0% is about no effect
Details: Vero cells, Shiga toxin protein synthesis inhibition reporter; at 38.7 µM, hits give high values
For O=C(Nc1cccc(F)c1)NC1CCCc2ccccc21 (stereo not given), the inhibition was -2.03% (inactive). With Cc1ccc(NC(=O)CSc2nnc(CNC(=O)c3ccccc3F)o2)cc1Cl the inhibition was -10.8% (inactive). For Cn1cc(CNC(=O)c2ccc(OC3CCN(Cc4ccccn4)CC3)cc2)cn1, the inhibition was 4.02% (inactive). With O=C(NCc1ccccc1Cl)C1CCN(S(=O)(=O)c2cccc3nonc23)CC1 the inhibition was 9.83% (inactive). In the case of COc1ccc(COC(=O)N/N=C(\C)CC(=O)Nc2ccc(Cl)cc2)cc1, the inhibition is reported as -3.95% (inactive). With CCC(=O)Nc1ccc(-c2ccc(N3CCCCC3)nn2)cc1 the inhibition was 63.9% (active). With CCc1c(C)sc(NC(=O)/C=C/c2ccc3c(c2)OCO3)c1C(=O)OC the inhibition was -7.04% (inactive). With O=C(NC1CCC(O)CC1)c1ccccc1OCc1ccc(F)cc1 (stereo not given) the inhibition was -2.79% (inactive). In the case of COc1ccc(/C=C(/NC(=O)c2ccco2)C(=O)Nc2ccc(C(C)=O)cc2)cc1, the inhibition is reported as -4.34% (inactive). With CN(C)c1ccc(N/C=C/C(=O)C(F)(F)F)cc1 the inhibition was 71.1% (inactive). For COc1ccc(-c2onc(C)c2-c2ccc3c(c2)OCCO3)c(O)c1, the inhibition was -15% (inactive). For CCN(CC)c1ccc(C(=O)Nn2c(C)nc3ccccc3c2=O)cc1, the inhibition was 1.76% (inactive). With Cn1c(=O)n(C)c2cc(C(=O)Nc3ccc4c(c3)OCO4)ccc21 the inhibition was 33.6% (active). In the case of Cc1ccc(CNC(=O)CCS(=O)(=O)c2ccc3c(c2)CC(C)N3C(=O)C2CC2)o1 (stereo not given), the inhibition is reported as 32.1% (inactive). In the case of O=C(Nc1ccc(NC(=O)c2ccco2)c(Cl)c1)c1cccc([N+](=O)[O-])c1, the inhibition is reported as 15.6% (inactive). With Oc1ccc(/C=N/Nc2nc(-c3ccccc3F)nc3ccccc23)c(O)c1 the inhibition was 16% (inactive). In the case of O=C(NCCOCc1ccc(Cl)cc1)c1ncn[nH]1, the inhibition is reported as 10.4% (inactive). For CCOC(=O)c1c(NC(=O)CSc2nccc(=O)[nH]2)sc(C)c1C, the inhibition was -11.1% (inactive). For COCCN1C(=O)C(=O)/C(=C(/O)c2ccc(S(=O)(=O)N3CCCCC3)cc2)C1c1ccc(OC)c(OC)c1 (stereo not given), the inhibition was 11% (inactive). In the case of O=C(CSc1nc2nccnc2c(=O)n1Cc1cccs1)Nc1ccccc1F, the inhibition is reported as 18.1% (inactive). In the case of COC(=O)/C(C#N)=C/c1occc1C, the inhibition is reported as -2.66% (inactive). For CC(=O)c1cccc(NC(=O)COc2ccc(S(=O)(=O)N3CCOCC3)cc2)c1, the inhibition was -10.1% (inactive). For CC(C)=CCc1c(O)c(CC=C(C)C)c2occ(-c3ccc(O)cc3)c(=O)c2c1O, the inhibition was 46.6% (active). In the case of COc1cccc(C(O)c2nc3ccccc3n2C)c1 (stereo not given), the inhibition is reported as -5.57% (inactive). For Cc1nn(C(C)(C)C)c(OC(=O)CC(C)C)c1S(=O)(=O)c1ccccc1, the inhibition was -3.07% (inactive). With Cc1cccc(N2CCN(C(=O)COCc3cc(-c4ccc5c(c4)OCO5)on3)CC2)c1C the inhibition was -8.35% (inactive). In the case of O=C(CN(C(=O)c1nsc(Cl)c1Cl)c1cccc(F)c1)NC1CCCC1, the inhibition is reported as -1.89% (inactive). For CN(C(=O)c1ccno1)c1nnc(-c2cccnc2)s1, the inhibition was 5.36% (inactive). With COC(=O)c1cccc(C(=O)N2CCCC(Nc3ccc4c(c3)OCCO4)C2)c1 (stereo not given) the inhibition was 2.25% (inactive). With CCCn1nnc2sc3c(c2c1=O)CCC(C)C3 (stereo not given) the inhibition was 90.4% (active). For CNS(=O)(=O)c1cccc(C(=O)NCC2CCCCC2)c1, the inhibition was 10.6% (inactive). With COc1ccccc1C(=O)COC(=O)CNS(=O)(=O)c1ccc(NC(C)=O)cc1 the inhibition was -27.5% (inactive). With Cc1cccc([C@@H]2[C@@H]3C(=O)N(Cc4ccccc4)C(=O)[C@@H]3[C@]3(C)C(=O)N(c4ccc(Br)cc4)C(=O)N23)c1 the inhibition was 10.9% (inactive). In the case of COc1ccc(C(CNC(=O)COc2ccc([N+](=O)[O-])cc2)N2CCCCC2)cc1 (stereo not given), the inhibition is reported as -4.67% (inactive). In the case of O=C(NNC(=O)c1csc(-c2cccnc2)n1)Nc1ccc(Cl)cc1, the inhibition is reported as 4.07% (inactive). In the case of CCNS(=O)(=O)c1ccc(NC(=O)Nc2cccc(OC)c2)cc1, the inhibition is reported as -33.1% (inactive). For C=CCNC(=O)/C=C/c1ccc(C(C)C)cc1, the inhibition was 96.1% (active). With C=CCn1c(SCc2c(C)noc2C)nc2sc3c(c2c1=O)CCC(C)C3 (stereo not given) the inhibition was -12.7% (inactive). In the case of CCC(C(=O)OC)n1cnc2c(oc3ccccc32)c1=O (stereo not given), the inhibition is reported as 27.3% (inactive). For Cc1ccc(C(=O)NNc2ncnc3ccccc23)cc1, the inhibition was 76.1% (active). In the case of Nc1nc(-c2sc3nc4c(cc3c2N)CCCC4)nc(N2CCOCC2)n1, the inhibition is reported as 58.2% (active). In the case of O=C(CNC(=O)c1ccc(-c2ccccc2)cc1)OCc1ccc(Cl)cc1, the inhibition is reported as -7.89% (inactive). For CCOC(=O)NC(=O)/C(C#N)=C\c1ccccc1, the inhibition was -2.62% (inactive). In the case of COc1cc(SC)ccc1C(=O)Nc1cc(C)ccn1, the inhibition is reported as 71.5% (active). With CC1(C)CCSC(/C=C/c2ccccc2)=N1 the inhibition was 52.2% (active). With CCc1nnc(NC(=O)CSCc2cc(=O)n3cc(C)sc3n2)s1 the inhibition was 9.5% (inactive). For CCOc1ccccc1CN1CCN(C2CCC2)CC1CCO (stereo not given), the inhibition was -4.75% (inactive). In the case of CN(Cc1nc2ccccc2s1)C(=O)c1ccc(F)cc1, the inhibition is reported as 27.2% (inactive). For Cc1cc(=O)n2[nH]c(-c3cccc(Cl)c3)cc2n1, the inhibition was 39.8% (inactive). For Cc1occc1C(=O)NNC(=S)NCC(C)C, the inhibition was -8.32% (inactive). With CN(C)c1ccc(C2N(C)C(=O)c3ccccc3N2C)cc1 (stereo not given) the inhibition was -12.6% (inactive). With COc1ccccc1CCNC(=O)c1c(C)nn(CC(C)C)c1Cl the inhibition was 62.8% (active). In the case of COc1ccc2c(c1OC)C(=O)c1ccccc1C2=O, the inhibition is reported as 16.6% (inactive). With Nc1cccc2c1C(=O)N(Cc1nnc(-c3ccccc3Br)o1)C2=O the inhibition was 18.9% (inactive). In the case of O=C(COC(=O)c1ccc(Oc2ccccc2)cc1)Nc1nnc(-c2ccccc2)o1, the inhibition is reported as 6.93% (inactive). With O=C(COc1ccc(Cl)cc1)NCCS(=O)(=O)N1CCN(c2ccc(F)cc2)CC1 the inhibition was 29% (inactive). For O=C(Nc1cccc(Br)c1)c1ccc2snnc2c1, the inhibition was 64% (active). For O=C(NCc1ccccc1)c1ccc(S(=O)(=O)Nc2cccc(C(F)(F)F)c2)cc1, the inhibition was -3.31% (inactive). With CN(Cc1cnccn1)C(=O)c1cc(COc2cccc(C(F)(F)F)c2)on1 the inhibition was 60.3% (active). In the case of O=C(NCc1ccco1)/C(=C/c1cccc([N+](=O)[O-])c1)NC(=O)c1ccco1, the inhibition is reported as -2.89% (inactive). In the case of CC(Sc1nnc(-c2ccccc2F)n1C1CC1)C(N)=O (stereo not given), the inhibition is reported as -9.07% (inactive). In the case of CC1CC(=O)N(CC(=O)Nc2cccc(Cl)c2)c2ccccc2S1(=O)=O (stereo not given), the inhibition is reported as -4.68% (inactive). For C/C(=N/Nc1nc(-c2ccccc2)c(CC(=O)O)s1)c1ccccc1, the inhibition was 68.4% (active). In the case of O=C(Nc1c2c(nn1-c1ccccc1)CS(=O)(=O)C2)C1CCCC1, the inhibition is reported as -3.43% (inactive). For CN(Cc1ccccc1)C(=O)c1ccc(NC2=NC3CS(=O)(=O)CC3S2)cc1 (stereo not given), the inhibition was -3% (inactive). In the case of O=C(O)CCn1c(Cc2ccccc2)nc2ccccc21, the inhibition is reported as 22.4% (inactive). With O=C(O)c1ccc(-n2nc(-c3ccccc3)c3ccccc3c2=O)cc1 the inhibition was 17.9% (inactive). In the case of N#Cc1c(-c2ccccc2)c(-c2ccccc2)n[nH]c1=O, the inhibition is reported as -6.49% (inactive). With c1c2c(cc3sc(N4CCCCC4)nc13)OCCO2 the inhibition was 14.5% (inactive). In the case of Cc1ccc(S(=O)(=O)Nc2ccc3ncccc3c2)cc1, the inhibition is reported as -8.08% (inactive). In the case of CCOc1ccc(OCC)c(-c2c(=O)n(OCc3ccc(Cl)cc3)c3ccccc3[n+]2[O-])c1, the inhibition is reported as 10.2% (inactive). For CCn1c(Cc2cccs2)nnc1SCC(=O)c1ccc(C)cc1, the inhibition was 41.4% (active). For CCC(=O)Nc1nnc(S(=O)(=O)N2CCCc3ccccc32)s1, the inhibition was -3.3% (inactive). With CN(C(=O)CSc1nc(C2CC2)nc2ccccc12)c1nc(-c2ccccc2)cs1 the inhibition was 14.4% (inactive). In the case of CCOC(=O)C1(Cc2ccccc2C(F)(F)F)CCN(C(=O)c2cc(C)n(C)n2)CC1, the inhibition is reported as 109% (active). In the case of Cn1c(CCN2CCCCCC2)nc2cc(NC(=O)Nc3ccccc3)ccc21, the inhibition is reported as 73.3% (active). In the case of CCCNC(=O)CCc1c(C)nc2c(c(C)nn2-c2ccccc2)c1C, the inhibition is reported as -16.2% (inactive). With Cc1ccc(S(=O)(=O)N(C)C)cc1NC(=O)COC(=O)C1COc2ccccc2O1 (stereo not given) the inhibition was -6.06% (inactive). With Cc1ccnc(NS(=O)(=O)c2ccc(NC(=O)c3oc4ccc(F)cc4c3C)cc2)n1 the inhibition was -7.64% (inactive). In the case of CC(C)c1nnc(NC(=O)C2CC(=O)N(CCc3ccc(F)cc3)C2)s1 (stereo not given), the inhibition is reported as -7.25% (inactive). In the case of CN1CCN(c2ccc([N+](=O)[O-])c(Sc3nc4ccccc4[nH]3)c2)CC1, the inhibition is reported as -2.62% (inactive). For O=C(NCCc1c[nH]c2ccccc12)C(=O)NCC1CCCO1 (stereo not given), the inhibition was -8.17% (inactive). For Cc1ccc(-c2noc(-c3ccccc3C(=O)NCC3CCCO3)n2)cc1 (stereo not given), the inhibition was 48.4% (active). In the case of Cc1ccc(-c2c3c(=O)n(C)c(=O)n(C)c3cn2-c2ccccc2O)cc1, the inhibition is reported as 38.5% (inactive). In the case of O=C(Nc1ccc2c(c1)OCCO2)c1ccncc1, the inhibition is reported as 117% (active). For COCCN1CCN(C(=O)c2cc(COc3ccc(F)cc3Cl)on2)CC1, the inhibition was -23.4% (inactive). In the case of O=C(CSC(=S)N1CCOCC1)c1cc(Br)cc(Br)c1O, the inhibition is reported as -11.8% (inactive). In the case of COc1ccccc1C(=O)N(Cc1ccc(C)o1)C1CCS(=O)(=O)C1 (stereo not given), the inhibition is reported as -7.17% (inactive). With CC(=O)Nc1c2c(nn1-c1cccc(C)c1)CSC2 the inhibition was -5.43% (inactive). With CS(=O)(=O)c1ccc2nc(NC(=O)c3ccc(N4CCCC4=O)cc3)sc2c1 the inhibition was 8.48% (inactive). With COc1cc2c(C(=O)N(C)c3cc(Cl)ccc3OC)cn(C)c(=O)c2cc1OC the inhibition was -4.23% (inactive). With COc1ccc(CN2CCc3nc(Nc4ccccc4)ncc3C2)c(OC)c1OC the inhibition was 3.91% (inactive). In the case of Cc1ccc(NC(=O)C(=O)NCc2ccco2)c(C)c1, the inhibition is reported as 109% (active). With Cc1ccccc1NC(=O)c1cc(S(=O)(=O)Nc2cccc(C(=O)O)c2)ccc1Cl the inhibition was 24.3% (inactive). For CCC(C)NC(=O)c1ccc(N2CCC3(CC2)OCCO3)c([N+](=O)[O-])c1 (stereo not given), the inhibition was 50.1% (active).
